PubChem BioAssay (NCI)
This is part of a sample that, as a whole, favours compounds with a hit. Of some 79,000 tested, about 15% had one in any assay. Activity calls are given as the source filed them. Cut-off read from the data, not from the text of the source: active = growth inhibition above about 70%; inactive = the rest.

Legend:
[1] = NCI Yeast Anticancer Drug Screen. Data for the rad52 strain (AID 147);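 note: 0% = growth of vehicle-treated control cultures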; settings: S. cerevisiae rad52 mutant growth inhibition, stronger effect = higher value
Outline: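 The repair-mutant yeast strain was incubated with compounds, then growth was read and inhibition derived relative to vehicle.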

[2] = NCI Yeast Anticancer Drug Screen. Data for the wt1 strain (AID 149);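 note: 0% = growth of vehicle-treated wt1 cultures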; settings: S. cerevisiae wt1 strain (SPY 50644) growth inhibition, stronger effect = higher value
Outline: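 Vehicle-normalised growth inhibition; strain wt1; compound exposure.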

[3] = NCI Yeast Anticancer Drug Screen. Data for the rad50EPP+ strain (AID 151);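 note: 0% = growth of vehicle-treated control cultures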; settings: S. cerevisiae rad50 mutant strain, stronger effect = higher value
Outline: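 Vehicle-normalised growth inhibition; rad50EPP+ yeast strain, altered in DNA damage repair, compound-treated.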

[4] = NCI Yeast Anticancer Drug Screen. Data for the mgt1 strain (AID 153); settings: S. cerevisiae mgt1 mutant growth inhibition, stronger effect = higher value
Outline: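 Vehicle-normalized growth inhibition is determined in mgt1 yeast, a strain selected for a defined alteration in DNA repair or cell cycle control.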

[5] = NCI Yeast Anticancer Drug Screen. Data for the rad50 strain (AID 155);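 note: 0% = growth of vehicle-only cultures of the same strain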; settings: S. cerevisiae rad50 strain growth inhibition, stronger effect = higher value
Outline: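 A DNA repair-deficient yeast mutant serves as the test organism; compound-induced growth inhibition is calculated against vehicle-treated cells.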

[6] = NCI Yeast Anticancer Drug Screen. Data for the mec2-1 strain (AID 157); settings: S. cerevisiae mec2-1 strain, stronger effect = higher value
Outline: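 Mutant yeast (mec2-1) grown with compound; growth inhibition relative to vehicle control reported.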

[7] = NCI Yeast Anticancer Drug Screen. Data for the rad14 strain (AID 159);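 note: 0% = growth of vehicle-treated control cultures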; settings: S. cerevisiae rad14 strain growth inhibition, stronger effect = higher value
Outline: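 Vehicle-treated cultures served as the baseline for growth inhibition of a DNA repair-mutant yeast strain exposed to each compound.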

[8] = NCI Yeast Anticancer Drug Screen. Data for the sgs1 mgt1 strain (AID 161);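 note: 0% = growth of cultures given vehicle only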; settings: S. cerevisiae sgs1 mgt1 strain, stronger effect = higher value
Outline: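 Percent growth inhibition was derived by comparing compound-exposed mutant yeast with vehicle-exposed cultures. The strain carries alterations in DNA damage repair.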

[9] = NCI Yeast Anticancer Drug Screen. Data for the CLN2oe strain (AID 163);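 note: 0% = growth of vehicle-only control cultures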; settings: S. cerevisiae CLN2oe strain, stronger effect = higher value
Outline: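 Compounds are applied to yeast harbouring a defined cell-cycle control change; reduced growth compared with vehicle-treated controls gives the value.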

[10] = NCI Yeast Anticancer Drug Screen. Data for the cln2 rad14 strain (AID 165);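 note: 0% = growth equal to vehicle treated cultures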; settings: S. cerevisiae cln2 rad14 strain, stronger effect = higher value
Outline: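 Readout is yeast growth inhibition versus vehicle-treated controls, using a strain with cln2 and rad14 alterations exposed to compound.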

[11] = NCI Yeast Anticancer Drug Screen. Data for the bub3 strain (AID 167); settings: S. cerevisiae bub3 mutant strain, stronger effect = higher value
Outline: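 Inhibition values come from growth of compound-treated mutant yeast normalised to vehicle-treated controls.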

[12] = NCI Yeast Anticancer Drug Screen. Data for the wt2 strain (AID 169);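 note: 0% = growth of vehicle-treated yeast cultures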; settings: S. cerevisiae wt2 strain growth inhibition, stronger effect = higher value
Outline: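 Against vehicle-treated controls, the growth of yeast exposed to each compound was compared, and the inhibition was recorded.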

[13] = NCI Yeast Anticancer Drug Screen. Data for the mlh1 strain (AID 171);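 note: 0% = growth of vehicle-treated control cultures of the same strain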; settings: S. cerevisiae mlh1 strain growth inhibition, stronger effect = higher value
Outline: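 Measured: yeast growth. Reference: vehicle-treated controls. Organism: strain with a defined alteration affecting DNA damage repair or cell cycle control, treated with compound.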

[14] = NCI Yeast Anticancer Drug Screen. Data for the mlh1 rad18 strain (AID 175); settings: S. cerevisiae mlh1 rad18 strain growth inhibition, stronger effect = higher value
Outline: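 Genetically defined yeast (DNA repair-deficient) exposed to compounds; growth inhibition determined relative to vehicle.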

[15] = NCI Yeast Anticancer Drug Screen. Data for the rad18 strain (AID 177); settings: S. cerevisiae rad18 mutant growth inhibition, stronger effect = higher value
Outline: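 Vehicle-treated cultures served as the baseline for scoring compound-induced growth inhibition in DNA-repair-mutant yeast.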

[16] = at 5.0 µM (retest, dose inferred, filed as 0.5)
[17] = at 50.0 µM (retest, dose inferred, filed as 5.0)

Measured: growth inhibition

CC1(C)CC(=O)C(/C=N/c2nc(-c3ccc(Br)cc3)cs2)=C(O)C1
active: [1]; at 33.0 µM 95% | [1]; at 100.0 µM 97% | [2]; at 33.0 µM 91% | [3]; at 33.0 µM 95% | [3]; at 100.0 µM 98% | [4]; at 33.0 µM 96% | [4]; at 100.0 µM 98% | [5]; at 33.0 µM 94% | [5]; [17] 96% | [5]; at 50.0 µM 99% | [5]; at 100.0 µM 97% | [6]; at 33.0 µM 96% | [6]; [17] 97% | [6]; at 50.0 µM 97.5% | [6]; at 100.0 µM 98% | [7]; at 33.0 µM 95% | [7]; at 100.0 µM 98% | [8]; [17] 98% | [8]; at 50.0 µM 99.2% | [9]; at 33.0 µM 93% | [9]; at 100.0 µM 97% | [10]; [17] 97% | [10]; at 50.0 µM 98.3% | [11]; at 33.0 µM 96% | [11]; [17] 98% | [11]; at 50.0 µM 98.8% | [11]; at 100.0 µM 98% | [12]; at 33.0 µM 93% | [12]; at 100.0 µM 98% | [13]; at 33.0 µM 96% | [13]; at 100.0 µM 98% | [14]; [17] 99% | [14]; at 50.0 µM 98.8% | [15]; at 33.0 µM 96% | [15]; at 100.0 µM 97%
inactive: [1]; at 1.2 µM 11% | [1]; at 3.7 µM 20% | [1]; at 11.0 µM 53% | [2]; at 1.2 µM 1% | [2]; at 3.7 µM 4% | [2]; at 11.0 µM 17% | [2]; at 100.0 µM 60% | [3]; at 1.2 µM 5% | [3]; at 3.7 µM 17% | [3]; at 11.0 µM 51% | [4]; at 1.2 µM 4% | [4]; at 3.7 µM 6% | [4]; at 11.0 µM 37% | [5]; at 1.2 µM 3% | [5]; at 3.7 µM 32% | [5]; [16] -4% | [5]; at 11.0 µM 48% | [6]; at 1.2 µM 7% | [6]; at 3.7 µM 11% | [6]; [16] -10% | [6]; at 11.0 µM 35% | [7]; at 1.2 µM 6% | [7]; at 3.7 µM 6% | [7]; at 11.0 µM 36% | [8]; [16] -8% | [9]; at 1.2 µM 1% | [9]; at 3.7 µM 7% | [9]; at 11.0 µM 31% | [10]; [16] 65% | [11]; at 1.2 µM 3% | [11]; at 3.7 µM 3% | [11]; [16] -22% | [11]; at 11.0 µM 24% | [12]; at 1.2 µM 0% | [12]; at 3.7 µM 3% | [12]; at 11.0 µM 29% | [13]; at 1.2 µM 3% | [13]; at 3.7 µM 5% | [13]; at 11.0 µM 30% | [14]; [16] 0% | [15]; at 1.2 µM 2% | [15]; at 3.7 µM 5% | [15]; at 11.0 µM 37%

CCCCCCCCN1COCC(COc2ccccc2C)OC1 (stereo unspecified)
inactive: [1]; at 1.2 µM -3% | [1]; at 3.7 µM 0% | [1]; at 11.0 µM 1% | [1]; at 33.0 µM 13% | [2]; at 1.2 µM -1% | [2]; at 3.7 µM -1% | [2]; at 11.0 µM 2% | [2]; at 33.0 µM 8% | [3]; at 1.2 µM -7% | [3]; at 3.7 µM -4% | [3]; at 11.0 µM -2% | [3]; at 33.0 µM 11% | [3]; at 100.0 µM 18% | [4]; at 1.2 µM -1% | [4]; at 3.7 µM -2% | [4]; at 11.0 µM 0% | [4]; at 33.0 µM 5% | [5]; at 1.2 µM -2% | [5]; at 3.7 µM -4% | [5]; [16] 0% | [5]; at 11.0 µM 3% | [5]; at 33.0 µM 5% | [5]; [17] 5% | [6]; at 1.2 µM -4% | [6]; at 3.7 µM -4% | [6]; [16] 3% | [6]; at 11.0 µM -6% | [6]; at 33.0 µM 2% | [6]; [17] -7% | [7]; at 1.2 µM 0% | [7]; at 3.7 µM 1% | [7]; at 11.0 µM 1% | [7]; at 33.0 µM 22% | [8]; [16] -1% | [8]; [17] 1% | [9]; at 1.2 µM -4% | [9]; at 3.7 µM 0% | [9]; at 11.0 µM -58% | [9]; at 33.0 µM 9% | [10]; [16] 20% | [10]; [17] 44% | [10]; at 50.0 µM 55.2% | [11]; at 1.2 µM -9% | [11]; at 3.7 µM -7% | [11]; [16] -25% | [11]; at 11.0 µM 5% | [11]; at 33.0 µM 15% | [11]; [17] 1% | [12]; at 1.2 µM -1% | [12]; at 3.7 µM 0% | [12]; at 11.0 µM 0% | [12]; at 33.0 µM 13% | [14]; [16] -8% | [14]; [17] -2% | [15]; at 1.2 µM -15% | [15]; at 3.7 µM -4% | [15]; at 11.0 µM 4% | [15]; at 33.0 µM 11%
active: [1]; at 100.0 µM 99% | [2]; at 100.0 µM 96% | [4]; at 100.0 µM 99% | [5]; at 50.0 µM 97.3% | [5]; at 100.0 µM 99% | [6]; at 50.0 µM 85.3% | [6]; at 100.0 µM 99% | [7]; at 100.0 µM 99% | [8]; at 50.0 µM 93.3% | [9]; at 100.0 µM 99% | [11]; at 50.0 µM 76.5% | [11]; at 100.0 µM 98% | [12]; at 100.0 µM 99% | [14]; at 50.0 µM 95% | [15]; at 100.0 µM 99%
